# Legend:
# Settings in all cases: concentration: 1 μM, replicates: in singlicate; n = 1
# HPK1 = system: HPK1
# HUNK = system: HUNK
# ICK = system: ICK
# IGF1R = system: IGF1R
# IKK-alpha = system: T1, IKK-alpha
# T1 construct: gene CHUK
# IKK-beta = system: T2, IKK-beta
# T2 construct: gene IKBKB
# IKK-epsilon = system: T3, IKK-epsilon
# T3 construct: gene IKBKE
# INSRR = system: INSRR
# INSR = system: INSR
# IRAK1 = system: IRAK1
# IRAK3 = system: IRAK3
# IRAK4 = system: IRAK4
# ITK = system: ITK
# [1] = system: JAK1(JH1domain-catalytic)
# [2] = system: JAK1(JH2domain-pseudokinase)
# [3] = system: JAK2(JH1domain-catalytic)
# [4] = system: JAK3(JH1domain-catalytic)
# JNK1 = system: T4, JNK1
# T4 construct: gene MAPK8
# JNK2 = system: T5, JNK2
# T5 construct: gene MAPK9
# JNK3 = system: T6, JNK3
# T6 construct: gene MAPK10
# 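Note: KINOMEscan kinase panel screen.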
Compound,%Inh (HPK1) [%],%Inh (HUNK) [%],%Inh (ICK) [%],%Inh (IGF1R) [%],%Inh (IKK-alpha) [%],%Inh (IKK-beta) [%],%Inh (IKK-epsilon) [%],%Inh (INSRR) [%],%Inh (INSR) [%],%Inh (IRAK1) [%],%Inh (IRAK3) [%],%Inh (IRAK4) [%],%Inh (ITK) [%],%Inh [1] [%],%Inh [2] [%],%Inh [3] [%],%Inh [4] [%],%Inh (JNK1) [%],%Inh (JNK2) [%],%Inh (JNK3) [%]
COc1cc(Nc2nccc(N3CCC(NC(=O)c4cccc(NC(C)=O)c4)C3)n2)cc(OC)c1OC (stereo not drawn) [GSK1379754],70,0,0,0,5,8,14,0,1,40,85,12,6,7,11,97.3,0,31,22,40
O=C(NCCCN1CCOCC1)c1cccc(Nc2nccc(Nc3ccc(Oc4ccccc4)cc3)n2)c1 [GW663929],8,0,0,0,0,0,0,0,15,28,63,0,0,46,21,82,0,33,25,16
N#Cc1c(N2CCOCC2)sc(-c2ccn[nH]2)c1-c1ccc(Cl)cc1,0,16,24,0,10,25,0,0,0,20,16,1,6,0,29,22,0,40,23,43
Cc1nnc(-c2ccc3ncc(-c4ccc(S(C)=O)cc4)n3c2)o1 (stereo not drawn),0,0,22,0,15,21,0,0,2,7,23,15,7,11,0,0,0,22,18,24
CNc1ncnc2[nH]ncc12 [SKF-18355],0,34,0,0,0,0,0,0,7,9,0,0,0,0,31,20,2,8,1,0
O=C(c1ccc(-c2cc(-c3c[nH]nc3-c3ccccn3)ccn2)cc1)N1CCOCC1 [GW812171],0,33,0,0,46,0,0,0,21,14,0,0,5,0,48,37,0,30,19,2
CN(C1=C(c2ccccc2)C(=O)NC1=O)c1ccccc1 [SB-334860],0,0,13,12,0,0,27,0,5,0,0,0,0,0,6,0,14,0,21,15
Cc1nnc(-c2ccc3occ(-c4ccc(C(C)O)cc4)c3c2)o1 (stereo not drawn),0,0,0,9,0,2,3,6,11,31,1,32,14,0,5,6,9,2,0,0
NS(=O)(=O)CCc1cccc(Nc2nccc(-c3c(-c4cccc(NC(=O)c5c(F)cccc5F)c4)nn4ccccc34)n2)c1 [GSK336735],56,0,0,73,0,0,33,62,39,0,16,9,20,18,0,0,77,36,55,16
COc1ccc(CNC(=O)NC2CCN(c3ccnc(Nc4ccc(OC)cc4)n3)C2)cc1 (stereo not drawn) [GSK1379727],38,0,0,0,20,10,12,0,0,28,13,4,7,16,0,20,0,32,19,9
COc1ccc(Nc2nccc(N3CCC(NC(=O)Nc4cc(C)ccc4C)C3)n2)cc1 (stereo not drawn) [GSK1379741],36,0,13,0,0,21,0,0,0,18,19,16,10,23,0,0,0,24,0,5
Fc1ccc(-c2ncn(CCCN3CCOCC3)c2-c2ccccn2)cc1 [SB-211742],11,54,0,0,0,0,0,0,0,0,1,0,0,0,0,0,0,20,0,0
CCc1ccnc(/C=C/c2n[nH]c3cc(Sc4ccccc4C(=O)NC)ccc23)c1,30,0,0,0,8,4,14,0,0,8,32,5,1,0,0,0,0,0,3,0
CC(C)(C)n1cnc2c(N)ncnc21 [SKF-97359],33,19,31,0,0,0,0,0,0,0,0,0,4,0,0,0,18,20,0,2
Cc1c2ccc(N(C)c3ccnc(Nc4cccc(S(N)(=O)=O)c4)n3)cc2nn1Cc1ccccc1.Cl.Cl [GW787226],76,30,0,34,0,0,2,58,25,0,36,0,0,36,26,31,0,0,0,0
O=c1cc(N2CCOCC2)nc2n(Cc3cccc(C(F)(F)F)c3)ccn12 [GSK2297543],20,41,0,0,0,0,7,0,14,0,0,0,9,2,0,0,0,0,10,0
Nc1nccc(-c2c(-c3ccc(F)cc3)ncn2C2CCN(CC(F)(F)F)CC2)n1 [SB-236560],48,0,63,0,7,0,54,21,0,29,0,0,0,0,0,0,29,63,91.3,89
Cc1cccc(Cn2ccn3c(=O)cc(N4CCOCC4)nc23)c1 [GSK2297542],37,0,5,29,0,0,15,0,9,20,20,7,24,14,0,0,0,17,31,8
COc1cc2c(cc1OC[C@@H](O)CO)ncc1c3ccc(C#N)cc3[nH]c21,0,0,0,0,51,35,40,0,0,97.2,67,99.9,13,0,11,3,59,15,0,0
CC(=O)Nc1ccc(COc2ccc(Nc3ccnc4cc(-c5ccccn5)ccc34)cc2)cc1.Cl [GW440148],10,22,0,0,0,4,21,0,12,0,6,0,0,22,0,18,0,0,17,9
O=C(Nc1n[nH]c2cc(-c3cccc(F)c3)ccc12)C1CC1 [SB-735464],0,0,34,0,25,37,14,2,9,10,0,17,0,12,23,7,0,23,12,17

# From article PMC5540273 (PLoS ONE, 2017)
